Structures are written as SMILES. About 3,700 (1%) of roughly 360,000 compounds were called active. Roughly 2% stayed inconclusive and do not appear here.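 The calls were made as follows: active = normalized GFP-positive differentiation at or above the plate's own cutoff, the solvent-only control mean plus 3 SD; inconclusive = no clear call, values can overlap the other calls; inactive = the rest.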 The list comes from a sample in which actives are over-represented; it also holds similar structures and randomly drawn compounds.

This passage reports GFP+ MAC1+ double positive, normalized GFP-positive differentiation and outcome results from PubChem BioAssay AID624256 (NMMLSC, 2012).

The test is described as follows: induction of myeloid progenitor differentiation, primary screen, cell-based, flow cytometry, MLPCN library (AID 624256).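 As to GFP+ MAC1+ double positive: cells exposed to compound for four days before flow analysis.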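 As to normalized GFP-positive differentiation: cells exposed to compound for four days before flow analysis; 0% = DMSO wells and 100% = fulvestrant positive control at 5 µM.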 Conditions: ER-HoxA9 myeloid progenitors, lysozyme-GFP differentiation, at 10 µM; GFP+ MAC1+ double positive: measured here: differentiation confirmed by MAC1 staining, stronger effect = higher value; normalized GFP-positive differentiation: stronger effect = higher value.
On to `O=C(NC1C2CC3CC(C2)CC1C3)c1ccc(N2CCNCC2)c([N+](=O)[O-])c1` (centres undefined), for which the GFP+ MAC1+ double positive is 0.8% and the normalized GFP-positive differentiation is 16.7% (active).
For `c1ccc(COc2nsnc2N2CCOCC2)cc1`, the GFP+ MAC1+ double positive came to 2.7% and the result was inactive.
`CC1(C)OC(=O)C2=C(C[C@@H](C3CCCCC3)O[C@@H]2c2ccc(Cl)cc2)O1`: the GFP+ MAC1+ double positive is 0.8% and the outcome was inactive.
In the case of `CNC[C@H]1OCc2cnnn2CCCC(=O)N([C@H](C)CO)C[C@@H]1C`, the GFP+ MAC1+ double positive came to 0.8% and the outcome was inactive.
Turning to `COc1ccccc1/C=C/C=N/NC(=O)CN1CCN(Cc2ccccc2)CC1`, the GFP+ MAC1+ double positive came out at 0.2% and the call was inactive.
The matching figures for `CC(C)N(C(=O)[C@H]1C[C@H](CC(=O)NCCC2=CCCCC2)C(=O)N2CCc3c([nH]c4cc(CCC(=O)N(C)C)ccc34)[C@]12C)C(C)C`: 0.4% and “inactive”.
For `COc1ccc(-c2[nH][nH]c(=O)c2NC(=O)c2ccc([N+](=O)[O-])cc2)cc1`, in that order: 0.8% and “inactive”.
Take `O=C1NC(O)CCN1C1CC(O)C(CO)O1` (centres undefined): the GFP+ MAC1+ double positive turned out to be 1.3% and the call was inactive.
As for `CN(C)C1CN(Cc2cn(Cc3ccccc3)nn2)S(=O)(=O)C1` (centres undefined), the GFP+ MAC1+ double positive was determined as 1.6% and the outcome was inactive.
Regarding `COc1ccc(-c2nc3ccc(Br)cn3c2Cc2ccc(C)cc2)cc1OC`, the GFP+ MAC1+ double positive was 0.6% and the molecule was classed as inactive.
For `CN(C)N1C(N)=C(C#N)C(c2ccc(Br)cc2)C2=C1CCCC2=O` (centres undefined), in that order: 0.4% and “inactive”.
With `N#C/C(=C/c1ccc(N2CCOCC2)o1)C(=O)N1CCOCC1`, the GFP+ MAC1+ double positive came out at 0.4% and the call was inactive.
As to `CSCCC(c1nnnn1Cc1ccccc1)N1CCN(C/C=C/c2ccccc2)CC1` (centres undefined), the GFP+ MAC1+ double positive worked out at 1.1% and the molecule was classed as inactive.
`Cc1cnc(C(=O)N2CCCC(N3CCN(c4ccccc4F)CC3)C2)cn1` (centres undefined): the GFP+ MAC1+ double positive is 6.8% and the result was inactive.
Regarding `O=C(Nn1c(-c2ccc(Cl)cc2)nc2ccccc2c1=O)c1cccnc1Cl`, the GFP+ MAC1+ double positive came out at 2.1% and the normalized GFP-positive differentiation is 151% (active).
Regarding `COc1ccc(S(=O)(=O)NCCCCOc2ccc(Cl)cc2)cc1`, the GFP+ MAC1+ double positive is 0.7% and the outcome was inactive.
The matching figures for `Cc1ccc(C)c(C(O)c2ncc(-c3cccc4ccccc34)[nH]2)c1` (centres undefined): 0.8% and “inactive”.
Consider `Cc1[nH]c(=O)c(C(=O)/C=C/c2ccccc2)c2c1CCCC2`, for which the GFP+ MAC1+ double positive came out at 10.9% and the normalized GFP-positive differentiation was 31.7% (active).
Turning to `Cc1cccnc1C(NC(=O)C1CCN(Cc2ccc(Cl)c(Cl)c2)CC1)c1ccc(Cl)cc1` (centres undefined), the GFP+ MAC1+ double positive is 0.8% and the molecule was classed as inactive.
`CCOC(=O)C1=CC[C@@H](c2ccncc2)N(S(=O)(=O)c2ccc(C)cc2)C1`: the GFP+ MAC1+ double positive amounted to 1.2% and the call was inactive.
On to `Cc1cccn2c(=O)c(/C=C3\SC(=S)N(CC(C)C)C3=O)c(NCCCOC(C)C)nc12`, for which the GFP+ MAC1+ double positive is 6% and the normalized GFP-positive differentiation was 235% (active).
Turning to `N#Cc1ccc(-c2nc3c(Cl)cc(C(F)(F)F)cn3c2Cc2ccccc2C(F)(F)F)cc1`, the GFP+ MAC1+ double positive is 1.3% and the result was inactive.
`CC(C)OC(=O)CC(=O)CC(O)c1cccc([N+](=O)[O-])c1` (centres undefined): the GFP+ MAC1+ double positive is 3.1% and the molecule was classed as inactive.
Consider `Cc1cc(NC(=O)CSc2nc(C(C)C)nc3sc4c(c23)CCC(C)C4)no1` (centres undefined), for which the GFP+ MAC1+ double positive is 6.9% and the normalized GFP-positive differentiation was 29.7% (active).
With `Cc1[nH]c2ccccc2c1C(=O)COC(=O)c1c(-c2ccccc2)noc1C`, the GFP+ MAC1+ double positive was determined as 0.6% and the outcome was inactive.
The matching figures for `CCOC(=O)[C@]12CCCC=C1N(CCC1=CCCCC1)C(=O)[C@H](CC(=O)N1CCCCC1)C2`: 3% and “inactive”.
As for `COC(=O)[C@]12CCCCC=C1N(Cc1ccco1)C(=O)[C@H](CC(=O)NCCCCc1ccccc1)C2`, the GFP+ MAC1+ double positive was found to be 0.4% and the call was inactive.
For `CC1CCCC(NC(=O)CN2CCN(Cc3ccc(Cl)cc3)C2=O)C1C` (centres undefined), the GFP+ MAC1+ double positive worked out at 11.3% and the normalized GFP-positive differentiation was 111% (active).
With `CCCN1C2=C(C(=O)CCC2)C(c2ccc(O)c(Br)c2)C2=C1CCCC2=O`, the GFP+ MAC1+ double positive was found to be 3.4% and the normalized GFP-positive differentiation is 78.6% (active).
For `COC(=O)c1ccc(NCc2cc(O)ccc2O)cc1`, the GFP+ MAC1+ double positive came out at 1.6% and the call was inactive.
For `C=CCn1c2c(c3ccccc31)CCC2`, in that order: 1.4% and “inactive”.
On to `Oc1ccc2ccc3cccc[n+]3c2c1`, for which the GFP+ MAC1+ double positive is 0.9% and the normalized GFP-positive differentiation was 10.9% (active).
With `N#Cc1ccc(C(C(=O)NCc2ccccc2)n2c(=O)c(-c3ccco3)nc3ccccc32)cc1` (centres undefined), the GFP+ MAC1+ double positive is 2.4% and the molecule was called inactive.
The matching figures for `COC(=O)C[C@H]1C=C[C@H](NC(=O)c2ccc(F)cc2)[C@@H](CO)O1`: 3.2% and “inactive”.
With `CC(=O)Nc1cccc(-c2cc(NC=O)c3ncc(-c4ccc(F)c(Cl)c4)n3c2)c1`, the GFP+ MAC1+ double positive amounted to 1.3% and the molecule was called inactive.
`CC(C)N(C(=O)[C@H]1C[C@H](CC(=O)NC(C)(C)C)C(=O)N2CCc3c([nH]c4ccc(Cl)cc34)[C@]12C)C(C)C`: the GFP+ MAC1+ double positive was 1.5% and the normalized GFP-positive differentiation was 8.17% (active).
With `CCN1CC(CN(C)Cc2nc(-c3ccc(Cl)cc3)no2)CC1=O` (centres undefined), the GFP+ MAC1+ double positive was 0.3% and the call was inactive.
With `CCNC(=O)c1cc2c(c(-c3cccc(-c4cncnc4)c3)n1)[C@H](CCO)N(C(C)=O)C2`, the GFP+ MAC1+ double positive came out at 0.5% and the call was inactive.
The matching figures for `COc1ccc(NC(=O)Cn2nnc(C(=O)NCCc3ccc(OC)c(OC)c3)c2N)cc1`: 1% and “inactive”.
The matching figures for `CC(C)(C)SCCNC(=O)c1cccc([N+](=O)[O-])c1`: 1.8% and “inactive”.
In the case of `CCOC(=O)[C@]12CCCC=C1N(CCC1=CCCCC1)C(=O)[C@H](CC(=O)NCCCOC)C2`, the GFP+ MAC1+ double positive came out at 2.8% and the molecule was classed as inactive.
Regarding `O=C(c1ccco1)N1CCN(C(=O)C2CC(c3ccc(Cl)c(Cl)c3)=NO2)CC1` (centres undefined), the GFP+ MAC1+ double positive turned out to be 0.9% and the call was inactive.
